The results in this text go back to PubChem BioAssay (NCATS).

Unmarked numbers belong to inactive results. Inconclusive results are not listed. The source made the active and inactive calls. Calls come from the whole dose curve; as a rule, active = well fitted curve in the direction sought with a large enough effect; inconclusive = small, poorly fitted or top-dose-only effect, or another doubt; inactive = no such curve, though single readings can be large; an effect the other way counts as inactive or inconclusive.

For test [1], the target named is Glutathione peroxidase 1 (Homo sapiens) (UniProt P07203). Description: Primary qHTS Assay for Inhibitors of Recombinant Selenoprotein Glutathione Peroxidase 1 (GPX1) (AID 1845191). For activity, negative = inhibition: % is set by controls: 0 for no effect and ±100 for the full control effect. Note: nearly all actives have a fitted effect of over 65% in size. The procedure, abridged: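 Recombinant GPX1 (10 nM final) was preincubated with compound for 30 min at room temperature, then reacted with 1 mM GSH, 0.5 mM CHP, 0.5 mM NADPH and 100 nM glutathione reductase; NADPH fluorescence (340/450 nm) was read at 0 and 15 min.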

Test [2] deals with Phospholipid hydroperoxide glutathione peroxidase GPX4 (Homo sapiens) (UniProt P36969). The test can be described thus: Primary qHTS Assay for Inhibitors of Recombinant Selenoprotein Glutathione Peroxidase 4 (GPX4) (AID 1845192). For activity change, negative = inhibition: series mostly up to about 50 µM; % is set by controls: 0 for no effect and ±100 for the full control effect. Note: nearly all actives have a fitted effect of over 65% in size. In short, it runs like this:
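GR-coupled readout: 100 nM GR, 1 mM GSH, 0.5 mM NADPH; NADPH fluorescence (ex 340/em 450 nm) read at t=0 and after 15 min RT. GPX4 200 nM, preincubated 30 min with compound; substrate 0.5 mM CHP.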

For test [3], the target named is Luciferin 4-monooxygenase (Photinus pyralis) (UniProt P08659). The test can be described thus: Primary firefly luciferase (FLuc) qHTS assay for identification of artifact compounds. (AID 1845220).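 For activity change, negative = inhibition: series mostly up to about 54 µM; plate controls were DMSO vehicle for no effect and no enzyme for full effect.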 Note: nearly all actives have a fitted effect of over 60% in size. The procedure, abridged: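 In this counter-screen for luciferase artifacts, test compounds met substrate (10 uM each luciferin and ATP) before 10 nM enzyme started the reaction. Light output was measured 5 min later.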

The nature of test [4]: Primary fluorescence-based thiol-reactive (MSTI) qHTS assay for identification of artifact compounds. (AID 1845221).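 For activity change, negative = thiol reactive: series mostly up to about 54 µM; thiol-reactive compounds lower the probe fluorescence signal.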 Note: nearly all actives have a fitted effect of over 65% in size. Note: potency is the fitted concentration of half-maximal effect. The procedure, abridged: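 Probe: MSTI 4 uM, PBS pH 7.4, 2% DMSO. Incubation 1 h, RT, light-protected. Readout fluorescence 525/598 nm.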
In test [5] the test system is Nanoluciferase (engineered Oplophorus gracilirostris luciferase). Description: Primary Nanoluciferase (NLuc) qHTS assay for identification of artifact compounds. (AID 1845222).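 Note: NLuc secreted into diluted conditioned medium of S16 cells; series mostly up to about 54 µM; 0% = DMSO and -100% = no enzyme.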 In short, it runs like this:
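Using secreted nanoluciferase in S16 culture medium (0.22 um filtered, 1:55 dilution), compounds were preincubated 15 min at RT. Signal was generated with Nano-Glo reagent (1:100) over 5 min.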

Test [6] can be described thus: Primary redox qHTS assay for identification of artifact compounds. (AID 1845223).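 Note: 0% = DMSO and 100% = reference compound.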 In short, it runs like this: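 Amplex Red (25 uM) and HRP (250 mU/mL) in HBSS, with compounds for 15 min, then 250 uM DTT for 30 min, room temperature, dark. Fluorescence 525/598 nm read; normalized to DMSO and 10 uM DA3003; Hill fit.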

Chain of Glutathione peroxidase 1 (Homo sapiens) (P07203 whole entry, looked up): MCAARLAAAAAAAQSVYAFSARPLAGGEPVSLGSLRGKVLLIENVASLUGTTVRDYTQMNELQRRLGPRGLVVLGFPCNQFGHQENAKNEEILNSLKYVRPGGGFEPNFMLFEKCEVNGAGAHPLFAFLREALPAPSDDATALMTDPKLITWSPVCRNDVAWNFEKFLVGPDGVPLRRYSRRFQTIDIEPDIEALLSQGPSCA
Chain of Phospholipid hydroperoxide glutathione peroxidase GPX4 (Homo sapiens) (P36969 whole entry, looked up): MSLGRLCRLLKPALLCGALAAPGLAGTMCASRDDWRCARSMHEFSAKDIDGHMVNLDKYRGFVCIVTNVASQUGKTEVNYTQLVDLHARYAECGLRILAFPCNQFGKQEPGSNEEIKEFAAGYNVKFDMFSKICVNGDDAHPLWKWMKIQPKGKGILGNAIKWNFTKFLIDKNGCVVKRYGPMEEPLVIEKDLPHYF

Consider `COCc1c(O)c(C(=O)O)c(C)c2c1OC(=O)c1c(C)cc(O)c(CO)c1O2`, for which the Potency result in test [1], in test [2], in test [3] and in test [5] was “inactive” throughout. For the same compound, in test [4], the Potency was 5.21 µM (active).
As to `CC1=C[C@H](O)[C@H]2C(C)(C)CCC[C@]2(C)[C@@]1(O)CO`, the Potency result in test [1], in test [2], in test [3], in test [4] and in test [5] was “inactive” in each case.
Take `COC(=O)C1=CO[C@@H](O[C@@H]2O[C@H](CO)[C@@H](O)[C@H](O)[C@H]2O)/C(=C\CO)[C@@H]1CC(=O)OCCc1ccc(O)cc1`: the Potency entry in test [1], in test [2], in test [3] and in test [5] was “inactive” throughout. Besides, the Potency in test [4] was 6.53 µM (active).
Regarding `Nc1ncnc2c1ncn2[C@H]1O[C@@H](C(=O)N2CCN(CC(=O)Nc3cccc4c3CNC4=O)CC2)[C@H](O)[C@@H]1O`, the Potency entry in test [1], in test [2], in test [3], in test [4] and in test [5] was “inactive” throughout.
Regarding `C[C@@H]1CCC2C(C)(C)[C@H](O)[C@H](O)C[C@]2(C)[C@@]12Cc1c(O)cc3c(c1O2)CN(CCCC(=O)O)C3=O` (some centres not stated), the Potency result in test [1], in test [2], in test [3], in test [4] and in test [5] was “inactive” in each case.
For `O=c1[nH]ccc2nc(-c3ccc(CN4CCC(c5nc(-c6ccccn6)n[nH]5)CC4)cc3)c(-c3ccccc3)cc12`, the Potency result in test [1], in test [2], in test [3], in test [4] and in test [5] was “inactive” throughout.
With `C[C@]1(C2CCCC2)Cc2cc(OCC(=O)O)c(Cl)c(Cl)c2C1=O`, the Potency entry in test [1], in test [2], in test [3], in test [4] and in test [5] was “inactive” throughout.
On to `CC1(C)CC2C(O)C3=C(CC(C)(O)C2C1)C(=O)OC3` (configuration not stated), for which the Potency entry in test [1], in test [2], in test [3], in test [4] and in test [5] was “inactive” each time.
As to `COc1ccc(-n2[nH]c3c(cnc4ccccc43)c2=O)cc1`, the Potency entry in test [1], in test [2], in test [3] and in test [5] was “inactive” each time. For the same compound, the Potency in test [4] was 4.74 µM (active).
As for `C/C1=C\CC(C)(C)/C=C/C/C(C(=O)O)=C/CC1`, the Potency result in test [1], in test [2], in test [3], in test [4] and in test [5] was “inactive” throughout.
As to `CC(C)=CCC(O)[C@](C)(O)C1[C@H](O)C[C@@]2(C)C3CC=C4C(C[C@H](O)[C@@H](O[C@@H]5O[C@H](CO)[C@@H](O)[C@H](O)[C@H]5O)C4(C)C)[C@]3(C)C(=O)C[C@]12C` (some centres not stated), the Potency entry in test [1], in test [2], in test [3], in test [4] and in test [5] was “inactive” throughout.
As to `C[C@@H]1C[C@H]2OC(=O)[C@@]3(C)CCC[C@](C)(C23)[C@@]1(O)CCC1=CC(=O)OC1O` (some centres not stated), the Potency entry in test [1], in test [2], in test [3] and in test [5] was “inactive” in each case. Further, the Potency in test [4] was 3.29 µM (active).
Turning to `COC(=O)C1=COC(OC2OC(CO)C(O)C(O)C2O)C2C(C)C(OC(=O)/C=C/c3ccc(O)cc3)C(O)C12` (configuration not stated), the Potency entry in test [1], in test [2], in test [3] and in test [5] was “inactive” in each case. For the same compound, the Potency in test [4] is 11.6 µM (active).
`C[C@@H]1O[C@@H](O[C@@H]2\C=C/C=C\C=C/C=C\C[C@H](C)OC(=O)/C=C\[C@H]3O[C@@H]3C[C@H](O)C[C@]3(O)C[C@@H](O)[C@@H](C(=O)O)[C@H](C2)O3)[C@H](O)[C@H](N)[C@@H]1O`: the Potency result in test [1], in test [2], in test [3], in test [4] and in test [5] was “inactive” each time.
As to `CC1=CC(=O)CC(C)(C)[C@@]1(O)/C=C/C(C)O[C@@H]1O[C@H](CO)[C@@H](O)[C@H](O)[C@H]1O` (some centres not stated), the Potency result in test [1], in test [2], in test [3], in test [4] and in test [5] was “inactive” each time.
Turning to `CCN1CCN(C(=O)N[C@@H](C(=O)N[C@@H]2C(=O)N3[C@@H]2SC(C)(C)[C@@H]3C(=O)O)c2ccccc2)C(=O)C1=O`, the Potency result in test [1], in test [2], in test [3], in test [4] and in test [5] was “inactive” each time.
`COC1CC(O[C@H]2CC[C@@]3(C)C(=CC[C@]4(O)C3[C@H](O)[C@@H](O)[C@]3(C)[C@@H]([C@H](C)O)CC[C@@]34O)C2)OC(C)C1OC1CC(OC)C(OC2CC(OC)C(OC3OC(C)C(OC4OC(CO)C(O)C(O)C4O)C(OC)C3O)C(C)O2)C(C)O1` (some centres not stated): the Potency entry in test [1] and in test [2] was “inactive” in each case. Besides, in test [3], the activity change, negative = inhibition is 1.06% [at 11.6 µM]. The activity change, negative = thiol reactive in test [4] is 43.2% [at 11.5 µM]. Moreover, the activity, negative = inhibition in test [5] was 0% [at 11.6 µM].
As for `C=CC(C)(C)C12Nc3c(ccc4c3OC(C)(C)C=C4)C1(O)CC1C(=O)N3CCCC3C(=O)N12` (configuration not stated), the Potency entry in test [1], in test [2], in test [3], in test [4] and in test [5] was “inactive” throughout.
As to `Cc1ccc(-c2c(-c3nn(C)c4ncnc(N5CC[C@H](N6CCCCC6)C5)c34)cnn2C)cc1`, the Potency result in test [1], in test [2], in test [3], in test [4] and in test [5] was “inactive” each time.
`Cc1ncc([N+](=O)[O-])n1C[C@H](O)CN1CCOCC1`: the Potency entry in test [1], in test [2], in test [3], in test [4], in test [5] and in test [6] was “inactive” in each case.
In the case of `C=CC(C)(O)CC/C=C(\C)C(=O)O[C@@H]1[C@@H](O)[C@H](OC(C)(C=C)CC/C=C(\C)C(=O)O)O[C@H](CO)[C@H]1OC(=O)/C(C)=C/CCC(C)(O)C=C` (some centres not stated), the Potency result in test [1], in test [2], in test [3], in test [4] and in test [5] was “inactive” in each case.
As to `C=C1CC/C=C(/C(=O)O)CCC2C1CC2(C)C` (configuration not stated), the Potency entry in test [1], in test [2], in test [3], in test [4], in test [5] and in test [6] was “inactive” throughout.
